# Where “and” joins values, the source holds several entries; their conditions need not be identical. Identical values can stand only once. Records with an inconclusive call do not appear. Entries that show only a call come without a potency. The source holds several records for some structures; these can differ, active in one and inactive in another. Calls of active or inactive are those of the source. Unless noted, calls come from the whole dose curve; as a rule, active = well fitted curve in the direction sought with a large enough effect in the repeat runs; inconclusive = weak or mixed curves; inactive = no such curve, though single readings can be large; an effect the other way counts as inactive or inconclusive.
# Experiments:
# [1] = qHTS assay to identify small molecule agonists of the hypoxia (HIF-1) signaling pathway - cell viability counter screen (AID 1224844; calls by dose curve; note: nearly all actives have a fitted effect of over 50% in size; note: potency is the fitted concentration of half-maximal effect)
# Method in brief: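 Viability counter screen: HRE-bla ME-180 cells plated 5 hrs before compound addition, treated 17 hrs at 37C and 5% CO2, then CellTiter-Glo added after the FRET reporter read; luminescence after 30 min.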
# [2] = qHTS assay to identify small molecule agonists of the hypoxia (HIF-1) signaling pathway (AID 1224846; active = well fitted activation curve with a large enough effect in the signal ratio in the repeat runs, not every such curve was filed as active; the % refers to the signal ratio)
# Method in brief: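 Agonist mode reporter screen. ME-180 cells stably expressing bla under HRE control received test compounds in DMSO for 17 hrs (37C, 5% CO2), and beta-lactamase activity was then detected with the CCF4-AM FRET substrate.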
# [3] = qHTS assay to identify small molecule agonists of H2AX - cell viability counter screen (AID 1224847; calls by dose curve; note: top concentration of the series differs between compounds; nearly all actives have a fitted effect of over 30% in size)
# Method in brief: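 Counter-screen for viability: CellTiter-Glo ATP luminescence read after 3 h compound treatment (15-point titration, 0.76% DMSO final) of CHO-K1 cells at 37C, with 30 min room-temperature reagent incubation.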
# [4] = qHTS RealTime-Glo MT Cell Viability Assay in HepG2 cells - 24 hour (AID 1224867); note: nearly all actives have a fitted effect of over 50% in size; note: potency is the fitted concentration of half-maximal effect
# Method in brief: (§1)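 HepG2 suspension premixed with RealTime-Glo reagents is plated at 600 cells per well and left 5 h at 37 C/5% CO2. Compounds in DMSO then go in, and bioluminescence reflecting viable cell number is recorded over 40 h.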
# [5] = qHTS RealTime-Glo MT Cell Viability Assay in HEK293 cells - 32 hour (AID 1224868); note: nearly all actives have a fitted effect of over 50% in size; note: potency is the fitted concentration of half-maximal effect
# Method in brief: (§2)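 Reads taken at 0, 8, 16, 24, 32 and 40 h from the same wells. HEK293 cells (600/well) carried RealTime-Glo reagents from seeding, with compound added after a 5 h settle at 37 C.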
# [6] = A CellTox Green Cytotoxicity Assay to monitor cytotoxicity in HEK293 cells - 0 hour (AID 1224869); note: nearly all actives have a fitted effect of over 50% in size; note: potency is the fitted concentration of half-maximal effect
# Method in brief: (§3)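 Dead-cell fluorescence measured kinetically: asymmetric cyanine dye, HEK293, 600 cells/well, 5 h settle, 23 nL cpd/DMSO, 37 C, reads 0–40 h every 8 h.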
# [7] = qHTS RealTime-Glo MT Cell Viability Assay in HepG2 cells - 40 hour (AID 1224870); note: nearly all actives have a fitted effect of over 50% in size; note: potency is the fitted concentration of half-maximal effect
# Method in brief: (§4)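 HepG2 cells mixed with RealTime-Glo MT reagents (NanoLuc plus cell-permeant prosubstrate) were seeded at 600 cells/well, incubated 5 h at 37 C/5% CO2, then pinned with compounds in DMSO; nonlytic luminescence tracked viability during 40 h treatment.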
# [8] = A CellTox Green Cytotoxicity Assay to monitor cytotoxicity in HEK293 cells - 40 hour (AID 1224871); note: nearly all actives have a fitted effect of over 45% in size; note: potency is the fitted concentration of half-maximal effect
# Method in brief: as §3
# [9] = qHTS RealTime-Glo MT Cell Viability Assay in HEK293 cells - 16 hour (AID 1224872); note: nearly all actives have a fitted effect of over 50% in size; note: potency is the fitted concentration of half-maximal effect
# Method in brief: as §2
# [10] = qHTS RealTime-Glo MT Cell Viability Assay in HepG2 cells - 8 hour (AID 1224873); note: nearly all actives have a fitted effect of over 55% in size; note: potency is the fitted concentration of half-maximal effect
# Method in brief: as §4
# [11] = A CellTox Green Cytotoxicity Assay to monitor cytotoxicity in HEK293 cells - 24 hour (AID 1224875); note: nearly all actives have a fitted effect of over 45% in size; note: potency is the fitted concentration of half-maximal effect
# Method in brief: as §3
# [12] = A CellTox Green Cytotoxicity Assay to monitor cytotoxicity in HepG2 cells - 16 hour (AID 1224876); note: nearly all actives have a fitted effect of over 45% in size; note: potency is the fitted concentration of half-maximal effect
# Method in brief: (§5)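 First, HepG2 cells (600/well) mixed with reagent were plated; second, after 5 h at 37 C they received compounds via pintool; third, fluorescence was measured at 0 h through 40 h at 8 h intervals.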
# [13] = qHTS RealTime-Glo MT Cell Viability Assay in HepG2 cells - 32 hour (AID 1224877); note: nearly all actives have a fitted effect of over 55% in size; note: potency is the fitted concentration of half-maximal effect
# Method in brief: as §1
# [14] = A CellTox Green Cytotoxicity Assay to monitor cytotoxicity in HepG2 cells - 24 hour (AID 1224878); note: nearly all actives have a fitted effect of over 45% in size; note: potency is the fitted concentration of half-maximal effect
# Method in brief: as §5
# [15] = A CellTox Green Cytotoxicity Assay to monitor cytotoxicity in HepG2 cells - 40 hour (AID 1224879); note: nearly all actives have a fitted effect of over 40% in size; note: potency is the fitted concentration of half-maximal effect
# Method in brief: as §5
# [16] = qHTS RealTime-Glo MT Cell Viability Assay in HEK293 cells - 0 hour (AID 1224880); note: nearly all actives have a fitted effect of over 45% in size; note: potency is the fitted concentration of half-maximal effect
# Method in brief: (§6)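 600 HEK293 cells per well, dispensed already mixed with RealTime-Glo MT reagents. Compound dosing came 5 h later. The same wells were read for luminescence at 0, 8, 16, 24, 32 and 40 h of exposure at 37 C.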
# [17] = qHTS assay to identify small molecule antagonists of the estrogen related receptor (ERR) signaling pathway from Tox21 library (AID 1224848); note: nearly all actives have a fitted effect of over 50% in size; note: potency is the fitted concentration of half-maximal effect
# Method in brief: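 Tox21 10K compounds in DMSO tested for ERR pathway antagonism in NTP's ERR cell line; 18 h, 37 C exposure; ONE-Glo luminescence.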
# [18] = qHTS assay to identify small molecule agonists of the estrogen related receptor (ERR) signaling pathway from Tox21 library (AID 1224849; calls by dose curve; note: nearly all actives have a fitted effect of over 15% in size); settings: ERR reporter cell line, ONE-Glo luciferase, 18 h
# Method in brief: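 Quantitative HTS in agonist format: NTP ERR cell line, compounds transferred in DMSO after 6 h plating, 18 h incubation at 37 C, ONE-Glo luminescence endpoint.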
# [19] = qHTS RealTime-Glo MT Cell Viability Assay in HEK293 cells - 40 hour (AID 1224874); settings: RealTime-Glo luminescence; max response: stronger effect = lower value; note: nearly all actives have a fitted effect of over 50% in size; note: potency is the fitted concentration of half-maximal effect
# Method in brief: as §6
# [20] = qHTS assay to identify small molecule agonists of H2AX (AID 1224845; active = well fitted activation curve with a large enough effect in the signal ratio in the repeat runs, not every such curve was filed as active; the % refers to the signal ratio)
# Method in brief: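 Wild-type CHO-K1 cells plated overnight, then exposed 3 hr at 37C to compounds at 15 concentrations (0.76% DMSO). Lysed, then HTRF anti-pH2AX(S139)-cryptate/anti-H2AX-d2 detection after 24 hr at room temperature; emissions 665 and 620 nm.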
smiles,measurement,setting,value
Nc1ccc([N+](=O)[O-])cc1O,Potency,[1],inactive
same,outcome,[2],inactive
same,Potency,[3],inactive
same,Potency,[4],inactive
same,Potency,[5],inactive
same,Potency,[6],inactive
same,Potency,[7],inactive
same,Potency,[8],inactive
same,Potency,[9],inactive
same,Potency,[10],inactive
same,Potency,[11],inactive
same,Potency,[12],inactive
same,Potency,[13],inactive
same,Potency,[14],inactive
same,Potency,[15],inactive
same,Potency,[16],inactive
Nc1ccc(O)c([N+](=O)[O-])c1,Potency,[1],inactive
same,outcome,[2],inactive
same,Potency,[3],inactive
same,Potency,[17],inactive
same,"activity change, positive = activation",[18]; at 92.4 µM (top of the series),60.3% (active)
same,Potency,[4],inactive
same,Potency,[7],inactive
same,Potency,[9],inactive
same,Potency,[10],inactive
same,Potency,[11],inactive
same,Potency,[12],inactive
same,Potency,[13],inactive
same,Potency,[14],inactive
same,Potency,[15],inactive
O=C1OC2(c3ccccc31)c1cc(Br)c(O)c(Br)c1Oc1c2cc(Br)c(O)c1Br,Potency,[1],inactive
same,Potency,[3],inactive
same,Potency,[4],inactive
same,Potency,[5],inactive
same,Potency,[6],11.1 µM (active) and 17.9 µM (active) and 23.9 µM (active)
same,Potency,[7],inactive
same,Potency,[8],3.95 µM (active) and 11.3 µM (active) and 7.56 µM (active)
same,Potency,[9],inactive
same,Potency,[10],inactive
same,max response,[19],-26.3% (inactive) and -6.61% (inactive)
same,Potency,[11],4.43 µM (active) and 7.11 µM (active) and 9.52 µM (active)
same,Potency,[12],4.97 µM (active) and 14.2 µM (active) and 23.9 µM (active)
same,Potency,[13],inactive
same,Potency,[14],4.97 µM (active) and 12.7 µM (active) and 23.9 µM (active)
same,Potency,[15],5.58 µM (active) and 14.2 µM (active) and 23.9 µM (active)
same,Potency,[16],9.92 µM (active) and 17.9 µM (active) and 23.9 µM (active)
CC(C)c1c(C(=O)Nc2ccccc2)c(-c2ccccc2)c(-c2ccc(F)cc2)n1CC[C@@H](O)C[C@@H](O)CC(=O)O,Potency,[1],inactive
same,outcome,[2],inactive
same,Potency,[3],inactive
same,Potency,[4],inactive
same,Potency,[5],inactive
same,Potency,[7],inactive
same,Potency,[8],inactive
same,Potency,[9],inactive
same,Potency,[10],inactive
same,max response,[19],-21% (inactive)
same,Potency,[11],inactive
same,Potency,[12],inactive
same,Potency,[13],inactive
same,Potency,[14],2.98 µM (active) and 45.8 µM (active) and 4.77 µM (active)
same,Potency,[15],4.21 µM (active) and 5.13 µM (active) and 7.56 µM (active)
Cc1cn([C@H]2C=C[C@@H](CO)O2)c(=O)[nH]c1=O,Potency,[1],inactive
same,Potency,[3],inactive
same,Potency,[4],inactive
same,Potency,[5],inactive
same,Potency,[6],inactive
same,Potency,[7],inactive
same,Potency,[8],inactive
same,Potency,[9],inactive
same,Potency,[10],inactive
same,max response,[19],3.84% (inactive) and 0.681% (inactive)
same,Potency,[11],inactive
same,Potency,[12],inactive
same,Potency,[13],inactive
same,Potency,[14],inactive
same,Potency,[15],inactive
CC(O)(P(=O)(O)O)P(=O)(O)O,Potency,[1],inactive
same,Potency,[20],inactive
same,Potency,[3],inactive
same,Potency,[4],inactive
same,Potency,[5],inactive
same,Potency,[7],inactive
same,Potency,[8],inactive
same,Potency,[9],inactive
same,Potency,[10],inactive
same,max response,[19],-0.279% (inactive) and 1.56% (inactive) and -3.74% (inactive)
same,Potency,[11],inactive
same,Potency,[12],inactive
same,Potency,[13],inactive
same,Potency,[14],inactive
same,Potency,[15],inactive
same,Potency,[16],inactive
NC(=O)n1c(O)c(C(=O)c2cccs2)c2cc(Cl)ccc21,Potency,[1],inactive
same,Potency,[3],inactive
same,Potency,[4],inactive
same,Potency,[5],inactive
same,Potency,[6],inactive
same,Potency,[7],inactive
same,Potency,[8],inactive
same,Potency,[9],inactive
same,Potency,[10],inactive
same,max response,[19],3.23% (inactive)
same,Potency,[11],inactive
same,Potency,[12],inactive
same,Potency,[13],inactive
same,Potency,[14],inactive
same,Potency,[15],inactive
CN1CCc2cccc3c2[C@H]1Cc1ccc(O)c(O)c1-3,Potency,[1],39.3 µM (active) and 16.3 µM (active)
same,Potency,[3],inactive
same,Potency,[17],24.6 µM (active) and 18.1 µM (active)
same,"activity change, positive = activation",[18]; at 42.5 µM (top of the series),-69.6% (inactive) and -53% (inactive)
same,"activity change, positive = activation",[18]; at 92.4 µM (top of the series),-66.3% (inactive)
same,Potency,[4],44.1 µM (active) and 16.3 µM (active) and 23.9 µM (active)
same,Potency,[5],15.7 µM (active) and 8.17 µM (active) and 23.9 µM (active)
same,Potency,[6],inactive
same,Potency,[7],18.3 µM (active)
same,Potency,[8],55.5 µM (active) and inactive
same,Potency,[9],15.7 µM (active) and 10.3 µM (active)
same,Potency,[10],49.5 µM (active)
same,Potency,[19],15.7 µM (active) and 10.3 µM (active) and 21.3 µM (active)
same,Potency,[11],inactive
same,Potency,[12],inactive
same,Potency,[13],49.5 µM (active) and 16.3 µM (active)
same,Potency,[14],inactive
same,Potency,[15],49.5 µM (active) and 18.3 µM (active) and inactive
same,Potency,[16],inactive
O=S1(=O)OC(c2ccc(O)cc2)(c2ccc(O)cc2)c2ccccc21,Potency,[1],inactive
same,outcome,[2],inactive
same,Potency,[3],inactive
same,Potency,[17],inactive
same,"activity change, positive = activation",[18]; at 42.5 µM (top of the series),-3.19% (inactive)
same,"activity change, positive = activation",[18]; at 92.4 µM (top of the series),-32% (inactive) and -12.4% (inactive)
same,Potency,[4],49 µM (active) and inactive
same,Potency,[5],inactive
same,Potency,[6],inactive
same,Potency,[7],49 µM (active) and inactive
same,Potency,[8],inactive
same,Potency,[9],inactive
same,Potency,[10],49 µM (active) and inactive
same,max response,[19],-23.8% (inactive)
same,Potency,[11],inactive
same,Potency,[12],inactive
same,Potency,[13],49 µM (active) and inactive
same,Potency,[14],inactive
same,Potency,[15],inactive
same,Potency,[16],inactive
COc1ccc(CN(CCN(C)C)c2ccccn2)cc1,Potency,[20],inactive
same,Potency,[3],inactive
same,Potency,[6],inactive
same,Potency,[8],inactive
same,Potency,[11],inactive
same,Potency,[12],inactive
same,Potency,[14],inactive
same,Potency,[15],inactive
